Assay outcomes from PubChem.
Epigenetic derep: epigenetic control regulation, reporter derepression | murine LDR cells, GFP reporter derepression, 30 h | Potency, µM (top dose mostly 53.9 µM), for inactives: at the highest dose GFP activation, actives largely listed as activators | 0.2% of 280,000 active; note: potency is the fitted concentration of half-maximal effect; % of control where 0% means no effect; nearly all actives have a fitted effect of over 60% in size
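GFP-positive cell count by laser-scanning cytometry (objects 20–120 um) after 30 h, 37 C compound exposure of murine LDR cells; reporter is CMV-GFP integrated at a silenced locus, inducible by HDAC or DNMT inhibitors.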
CBFb-RUNX1 inh: inhibitors of human CBF-beta and RUNX1 interaction; AlphaScreen CBFb-His/RUNX1-biotin binding, biochemical; Potency, µM (titrated, usually from 59.8 µM), for inactives: at the highest dose activity, negative = inhibition, most hits filed as inhibitors; 230,000 tested, under 10 active; AID 1477; note: % of control where 0% means no effect
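Inhibition was taken as any reduction in AlphaScreen signal from the CBF-beta–RUNX1 pair (His and biotin tags, 30 nM each), measured after compound (15 min) and bead (90 min) incubations at room temperature.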
TSG101-PTAP inh: blocks PTAP/TSG101 interaction to inhibit HIV-1 budding; 340,000 tested, under 10 active; Potency, µM (series often up to 115 µM), inactives show at the top dose activity change, negative = inhibition, usual class: inhibitors; Q99816; AID 493005; Fluorescence polarization, FITC-PTAP peptide / Tsg101 binding; active = well fitted inhibition curve with a large enough effect in the main read-out, with a control signal flat, not every such curve was filed as active; inconclusive = small, poorly fitted or top-dose-only effect, or effect the other way, or a change in a side signal; inactive = no such curve, though single readings can be large or run the other way; note: potency is the fitted concentration of half-maximal effect; % of control where 0% means no effect
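Steps: Tsg101 binding domain dispensed (10 uM final), compounds pinned in DMSO, FITC-labeled PTAP-motif peptide added (50 nM final); after 20 min binding at room temperature, polarization measured.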
MBNL1-CUG inh: blocks human MBNL1 binding to CUG repeat RNA; Q9NR56; TR-FRET MBNL1-His/biotin-(CUG)12 binding, 665/545 ratio; Potency, µM (doses to about 57.5 µM), inactives show at the top dose activity change, negative = inhibition, most hits filed as inhibitors; 0.036% of 280,000 active; AID 2675; active = well fitted inhibition curve with a large enough effect in the signal ratio, with a control signal flat, not every such curve was filed as active; inconclusive = small, poorly fitted or top-dose-only effect, or effect the other way, or a change in a side signal; inactive = no such curve, though single readings can be large or run the other way; the % refers to the signal ratio; note: potency is the fitted concentration of half-maximal effect; % is set by controls: 0 for no effect and ±100 for the full control effect
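His-tagged MBNL1 binding to biotinylated (CUG)12 RNA was measured by TR-FRET using terbium anti-His antibody (0.055 ng/ul final) and streptavidin-XL665 (5 nM final). Compounds were titrated 92 nM to 58 uM; 60 min at room temperature.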
Vif-A3G inh: Vif-A3G binding inhibition; Q9HC16; Potency, µM (series often up to 46.1 µM), without a hit: at the highest dose activity, negative = active, usual class: inhibitors; AID 602310; 0.076% of 410,000 active; HeLa A3G-eYFP + Vif (tagged APOBEC3G with the HIV-1 protein that degrades it), YFP fluorescence, overnight; note: potency is the fitted concentration of half-maximal effect; % is set by controls: 0 for no effect and ±100 for the full control effect; nearly all actives have a fitted effect of over 60% in size
Target sequence (Q9HC16 whole entry, looked up): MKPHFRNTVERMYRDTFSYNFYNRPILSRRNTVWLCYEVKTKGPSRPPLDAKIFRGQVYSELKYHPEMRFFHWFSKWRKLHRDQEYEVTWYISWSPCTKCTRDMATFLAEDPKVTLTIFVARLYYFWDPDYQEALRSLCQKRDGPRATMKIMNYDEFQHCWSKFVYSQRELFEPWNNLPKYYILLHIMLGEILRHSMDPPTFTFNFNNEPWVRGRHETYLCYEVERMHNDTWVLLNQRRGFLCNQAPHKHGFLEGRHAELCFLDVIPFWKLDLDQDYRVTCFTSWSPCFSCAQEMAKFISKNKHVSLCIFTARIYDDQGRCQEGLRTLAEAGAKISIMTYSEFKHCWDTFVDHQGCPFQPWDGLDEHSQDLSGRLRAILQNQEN
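HeLa cells stably expressing Vif and C-terminally eYFP-tagged A3G, seeded overnight at 37 deg C, then exposed to compound by pintool overnight at 37 deg C. Rise in yellow fluorescence (Ex 488/Em 500-530, Acumen) marks blocked Vif-driven A3G degradation.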
Vif-APOBEC3F blk: blocks the Vif interaction with APOBEC3F; HeLa A3F-eYFP + Vif (tagged APOBEC3F with the HIV-1 protein that degrades it), YFP fluorescence increase; Potency, µM (highest dose often 46.1 µM), for the others: at the top dose activity, negative = active; 0.2% of 390,000 active; note: potency is the fitted concentration of half-maximal effect; % of control where 0% means no effect; nearly all actives have a fitted effect of over 65% in size
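Fluorescence increase (Ex 488/Em 500-530) after overnight compound treatment at 37 deg C flags inhibition of Vif-driven A3F-eYFP loss in stable HeLa A3F-eYFP/Vif cells seeded overnight beforehand.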
Active calls of the source: *. Compounds with a hit are over-represented: about 0.37% of the library has one in this group of screens. Unless noted, calls come from the whole dose curve; as a rule, active = well fitted curve in the direction sought with a large enough effect; inconclusive = small, poorly fitted or top-dose-only effect, or another doubt; inactive = no such curve, though single readings can be large; an effect the other way counts as inactive or inconclusive.

What do the screens show for `COc1ccc(Nc2nnc(-c3cc4c(ccc5ccccc54)oc3=O)s2)cc1`?
Epigenetic derep: -1%

How did Oc1[nH]c(N=C2N=c3ccccc3=N2)c2ccccc12 do in these assays?
Epigenetic derep: 13µM*; CBFb-RUNX1 inh: -20%; TSG101-PTAP inh: -1%; MBNL1-CUG inh: 31%; Vif-A3G inh: -4%; Vif-APOBEC3F blk: 10%

What do the screens show for `CCCC1=[N+](CC(=O)c2ccccc2)CCn2cccc21`?
Epigenetic derep: 1%; CBFb-RUNX1 inh: 6%; TSG101-PTAP inh: 0%; MBNL1-CUG inh: 4%; Vif-A3G inh: -6%; Vif-APOBEC3F blk: 1%

How did Cc1cc[n+](CC#N)cc1 do in these assays?
Vif-A3G inh: 1%

How did Cc1cc(C)n(C(=O)c2c([N+](=O)[O-])c(C)nn2C)n1 do in these assays?
Epigenetic derep: 1%; CBFb-RUNX1 inh: -3%; TSG101-PTAP inh: -1%; MBNL1-CUG inh: inconclusive; Vif-A3G inh: 4%; Vif-APOBEC3F blk: 2%

How did COc1ccccc1CNC(=O)c1cccc(Nc2nc3ccccc3n3nnnc23)c1 do in these assays?
Epigenetic derep: inconclusive; Vif-A3G inh: -6%; Vif-APOBEC3F blk: -6%

How did CC(C)(C)n1ncc2c(=O)n(Cc3cc(F)c(F)cc3Cl)cnc21 do in these assays?
Vif-A3G inh: 2%

Results for Clc1ccc(/C=C/c2ccnc3ccccc23)c(Cl)c1 ?
Vif-A3G inh: -2%

What do the screens show for `c1ccc2c(c1)Cc1cc3ccccc3nc1-2`?
Epigenetic derep: 0%; CBFb-RUNX1 inh: 12%; TSG101-PTAP inh: -2%; MBNL1-CUG inh: inconclusive; Vif-A3G inh: inconclusive; Vif-APOBEC3F blk: 10µM*

How did Nc1ccc2nc3c(=O)n(C4CCCCC4)c(=O)[nH]c3nc2c1 do in these assays?
Epigenetic derep: 2%; CBFb-RUNX1 inh: 2%; TSG101-PTAP inh: inconclusive; MBNL1-CUG inh: inconclusive; Vif-A3G inh: inconclusive; Vif-APOBEC3F blk: 13µM*

How did CC(C)(C)n1ncc2c(=O)n(Cc3ccc(F)cc3)cnc21 do in these assays?
Vif-A3G inh: 0%

Results for O=C(NC(=S)Nc1c(Cl)cc(Cl)cc1Cl)c1ccccc1 ?
Vif-A3G inh: 2%; Vif-APOBEC3F blk: 4.5µM*

How did CN(C)c1ccc(/C=C(/C#N)C(=O)Nc2nc3c(s2)CCN(Cc2ccccc2)C3)cc1 do in these assays?
TSG101-PTAP inh: inconclusive; Vif-A3G inh: 5.6µM*; Vif-APOBEC3F blk: inconclusive

How did Oc1c(Cl)cc(CN2CCOCC2)c2cccnc12 do in these assays?
TSG101-PTAP inh: -3%; Vif-A3G inh: inconclusive; Vif-APOBEC3F blk: 2%

What do the screens show for `COc1cccc(Cn2c3ccc(NC(=O)CCc4ccc(F)cc4)cc3c(=O)n2C)c1`?
Vif-A3G inh: 4µM*

What do the screens show for `COc1cc2c3nnc(-c4ccc(F)cc4)c-3cn(Cc3ccccc3F)c2cc1OC`?
Epigenetic derep: 6.3µM*; CBFb-RUNX1 inh: 12%; TSG101-PTAP inh: inconclusive; MBNL1-CUG inh: 41%; Vif-A3G inh: inconclusive; Vif-APOBEC3F blk: 25µM*

How did Oc1c(C(Nc2ccccn2)c2ccccn2)ccc2cccnc12 (stereo not given) do in these assays?
Epigenetic derep: 3.5µM*; CBFb-RUNX1 inh: inconclusive; TSG101-PTAP inh: -1%; MBNL1-CUG inh: 8%; Vif-A3G inh: -22%; Vif-APOBEC3F blk: -11%
